# High-throughput results deposited in PubChem by National Center for Advancing Translational Sciences (NCATS).
# A selection: hits, their analogues and other compounds. The true share with any hit is near 7.9%.
# SW480 rereplic = inducers of DNA re-replication in SW480 colon cancer cells; SW480 DNA re-replication, Hoechst DNA content imaging, 48 h; Potency, µM (highest dose often 46.1 µM), without a hit: at the top dose re-replication activation, usual class: activators; 1.8% of 340,000 active; AID 624297; further: % of control where 0% means no effect; nearly all actives have a fitted effect of over 55% in size
#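 Image-based read-out: total Hoechst fluorescence of nuclei (405 nm excitation, 500-530 nm emission), with hits raising the fraction of high-intensity nuclei. SW480 colon cells incubated 48 hr with compounds at 37 C.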
# KB-V1 cytotox = KB-V1 MDR subline cytotoxicity; KB-V1 MDR cells viability, CellTiter-Glo, 72 h; Potency, µM (series often up to 46.1 µM), actives largely listed as cytotoxic; 3.4% of 400,000 active; AID 1347076; further: on the % scale 0 is the no-effect control and ±100 the full control effect; nearly all actives have a fitted effect of over 60% in size
#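 Drug-selected KB-V1 cells, grown in DMEM lacking phenol red with 10% FBS, receive compound titrations; after three days at 37 degrees C, surviving cell ATP is quantified by CellTiter-Glo luminescence and responses normalized and curve-fitted.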
# MCF10A rereplic = DNA re-replication induction in MCF 10a cells | MCF 10A DNA re-replication, Hoechst nuclear intensity, 48 h | Potency, µM (top dose mostly 46.1 µM), for inactives: top-dose activity, positive = re-replication, actives largely listed as activators | 2.9% of 350,000 active; further: % of control where 0% means no effect; nearly all actives have a fitted effect of over 50% in size
# HT1080NT lethal = kills 2HG-producing HT-1080-NT fibrosarcoma cells. Potency, µM (highest dose often 46.1 µM), without a hit: at the top dose activity, negative = less viability, most hits filed as cytotoxic. AID 686970. HT-1080-NT fibrosarcoma viability, CellTiter-Glo ATP luminescence, 48 h. 1.6% of 360,000 active;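 further: NT is the 2HG producing partner of a matched IDH1 knockdown line; 0% = DMSO-treated cells and -100% = media-only wells without cells; nearly all actives have a fitted effect of over 55% in size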
#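 A 48-hour cytotoxicity screen used HT-1080-NT cells plated 2 hours before compound delivery. ATP-based CellTiter-Glo luminescence measured viability, normalized to DMSO and no-cell controls.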
# KB-3-1 cytotox = KB-3-1 parental cell cytotoxicity | KB-3-1 viability, CellTiter-Glo ATP luminescence, 72 h | Potency, µM (doses to about 46.1 µM), actives largely listed as cytotoxic | 1.4% of 400,000 active; further: on the % scale 0 is the no-effect control and ±100 the full control effect; nearly all actives have a fitted effect of over 60% in size
#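 KB-3-1 parental drug-naive adenocarcinoma cells in DMEM/10% FBS, incubated 72 h at 37 C with pin-transferred compounds across a concentration series. Viability by CellTiter-Glo luminescence; concentration-response curves fitted after normalization.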
# HT1080 IDH1KD tx = toxicity to HT-1080 IDH1 knockdown cells (counter line). Potency, µM (top dose mostly 46.1 µM), without a hit: at the highest dose activity, negative = toxicity, actives largely listed as cytotoxic. 2% of 360,000 active. HT-1080 IDH1 knockdown viability, ATP luminescence, 48 h;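 further: 0% = DMSO wells and -100% = cell-free medium wells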
#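 After a 2 h attachment period, IDH1KD HT-1080 cells took pin-transferred compound for 48 h at 37 °C; ATP-based luminescence after 10 min room-temperature reagent incubation reported viability.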
# Starred values were filed as active, the others as inactive; i = inactive; u = inconclusive; x = no result shown; ! = not active in a repeat. The call rests on the fitted dose curve; in most records, active means well fitted curve in the direction sought with a large enough effect; inconclusive means small, poorly fitted or top-dose-only effect, or another doubt; inactive means no such curve, though single readings can be large; an effect the other way counts as inactive or inconclusive. Potency means the concentration at half of the fitted maximal effect.
SMILES,SW480 rereplic,KB-V1 cytotox,MCF10A rereplic,HT1080NT lethal,KB-3-1 cytotox,HT1080 IDH1KD tx
COc1cc(F)c(S(=O)(=O)Nc2c(C)n(C)n(-c3ccccc3)c2=O)cc1OC,x,i,x,x,i,x
CCc1nonc1NC(=O)c1oc2cc(C)c(C)cc2c1C,0%,i,u,u,i,-29%
CC(C)c1ccc(NC(=O)C2(C)Cc3c(-c4cccc(C(N)=O)c4)ccnc3O2)cc1 (centres undefined),x,i,x,u,i,u
COc1ccc(/C=N/Nc2nc(-c3cccc(S(=O)(=O)N4CCCC4)c3)cs2)c(OC)c1,14%,2.6µM*,u,-15%,18µM*,-1%
NS(=O)(=O)c1ccc(N2N=C(c3ccccc3)CC2c2cccc(Cl)c2)cc1 (centres undefined),3.7µM*,i,u,u,i,u
C=CC[n+]1c(-c2ccc(OCC)cc2)csc1NNC(=O)Nc1ccccc1,-6%,18µM*,5%,u,18µM*,u
COc1ccc(-c2cc(C(=O)OCC(=O)N3CCOCC3)c3ccccc3n2)cc1,20%,u,16µM*,-1%,i,-16%
Cc1nc2nc(C)c(CCC(=O)N3CCc4ccccc43)c(C)n2n1,-6%,21µM*,2%,7%,i,1%
O=C(O)COc1ccccc1C=NNc1ccc([N+](=O)[O-])cc1S(=O)(=O)Nc1ccc(Cl)cc1,-3%,i,2.1µM*,-1%,i,-8%
Cn1nc(C(F)(F)F)c(C(=O)Nc2ccc(F)cc2F)c1Cl,-9%,i,6%,10%,i,5%
CCn1c(SCC(=O)c2cccs2)nnc1-c1cccs1,u,i,-20%,2%,i,-5%
O=C(Nc1cccc(S(=O)(=O)NC2=NCCCCC2)c1)c1cc(-c2ccco2)nc2ccccc12,u,i,16µM*,u,i,-30%
COc1cccc(CNC(=O)CCn2c(=O)c3cccn3c3cccnc32)c1,u,18µM*!,0%,u,i,11%
CCC1OC(=O)C[C@@H](O)[C@H](C)[C@@H](OC2OC(C)CC(N(C)C)C2O)[C@@H](CC=O)C[C@@H](C)C(=O)/C=C/[C@]2(C)OC2C1C (some centres undefined),u,x,17%,x,x,x
O=C(O)CCC(=O)Nc1cccc(-c2csc(-c3ccccc3)n2)c1,-1%,i,2%,-1%,i,0%
CCOc1cc(C2NC(=O)NC2=O)ccc1O (centres undefined),-3%,i,-5%,21%,i,12%
Cc1ccn2c(NC3CCCCC3)c(-c3cccc(-c4cccc(Cl)c4)c3)nc2c1,u,i,21µM*,u,i,u
Cc1ccc(NC(=O)CCn2nc(-c3ccccc3)c3ccccc3c2=O)c(C)c1,x,u,x,x,i,x
N#C[C@H]1C2OC2c2ccccc2N1C(=O)c1ccccc1 (some centres undefined),-1%,i,-4%,0%,i,4%
Cc1cccc(N2CCN(C(=O)[C@H](C)N3C(=O)C4CC=CCC4C3=O)CC2)c1C (some centres undefined),-4%,i,18%,1%,i,-9%
NC(=S)NN=C1c2ccccc2-c2c(F)c(F)c(F)c(F)c21,15µM*,u,6.5µM*,-17%,u,u
Cc1cccn2c(=O)c3cc(C(=O)NCCN4CCOCC4)c(=N)n(Cc4ccc(F)cc4)c3nc12,u,u,2.3µM*,-22%,16µM*,u
COc1ccc(S(=O)(=O)N2CCCOC2CNC(=O)C(=O)NCCc2ccco2)cc1C (centres undefined),18µM*,i,u,16µM*,6.5µM*,18µM*
CCC(CC)C1C(C#N)=C(N)Oc2n[nH]c(C)c21 (centres undefined),21µM*,i,u,11µM*,i,11µM*
O=C(CSc1nnnn1-c1ccc2c(c1)OCO2)NCc1cccs1,-2%,i,7%,-8%,i,-2%
SMILES,SW480 rereplic,KB-V1 cytotox,MCF10A rereplic,HT1080NT lethal,KB-3-1 cytotox,HT1080 IDH1KD tx
COc1ccc(C=NNc2ccc([N+](=O)[O-])cc2S(=O)(=O)Nc2ccccc2C(=O)O)cc1OC,-3%,i,18µM*,3%,i,5%
CCNC(=O)/C(C#N)=C/c1c(N2CCN(C)CC2)nc2c(C)cccn2c1=O,u,i,-14%,4%,i,-1%
Cc1ccc(O)c(C(=O)c2cc(C(=O)NCCc3ccccc3)c(=O)n(CCc3ccccc3)c2)c1,u,i,u,8%,i,1%
Fc1cccc(-c2cc3nc4c(c(N5CCOCC5)n3n2)CCCC4)c1,-2%,26µM*,-3%,2%,i,10%
COc1cccc(/C=N/Nc2ccnc(=O)[nH]2)c1O,u,u,u,u,4.6µM*,u
COc1cc(/C=C2\SC(=Nc3ccc(O)cc3)NC2=O)cc(OC)c1OC,3.3µM*,i,u,3.7µM*,4.6µM*,2.9µM*
COc1ccc(Nc2nc(N)c(C(=O)c3ccc(F)cc3)s2)cc1,4.1µM*,1.3µM*,2.6µM*,u,u,1.8µM*
CC1(C(=O)Nc2cccc(Oc3ccccc3)c2)Cc2c(-c3ccccc3)ccnc2O1 (centres undefined),x,i,x,u,u,u
COc1ccc(Nc2nc(N)c(C(=O)c3ccc(OC)cc3)s2)cc1,4.1µM*,u,u,u,1.3µM*,u
Cc1ccc(OCc2cc(C(=O)N(C)CCc3nc4ccccc4[nH]3)no2)cc1C,u,i,21µM*,u,i,-10%
O=C(Nc1ccccc1)c1cccc(N2C(=O)C3C4C=CC(C5CC45)C3C2=O)c1 (centres undefined),-1%,i,-29%,-21%,i,-1%
CC(NCc1ccc(S(N)(=O)=O)cc1)C(=O)N1CCc2ccccc21 (centres undefined),1%,i,0%,2%,i,15%
CC1=CC(=O)c2ccccc2C1=O,-14%,i,1%,27%,i,5%
CC(=O)c1cccc(NC(=O)CN2CCc3cc4c(cc3C2C)OCCCO4)c1 (centres undefined),-4%,i,1%,-2%,i,-5%
O=C1NC(=Nc2ccc(O)cc2)S/C1=C\C=C\c1ccco1,u,2.3µM*,u,1.3µM*,3.3µM*,1.5µM*
Cc1ccc(C)c(N2CCN(C(=O)C3CCC(CNS(=O)(=O)c4ccc(Br)s4)CC3)CC2)c1 (centres undefined),x,i,x,x,i,x
CC(C)N1CCC2(CC1)N=C(c1ccc3c(c1)OCO3)CC(c1cc(Cl)ccc1O)N2 (centres undefined),u,u,5.8µM*,u,15µM*,u
COc1cccc(C2(c3cccc(OC)c3)CC2C(=O)Nc2ccccc2Cl)c1 (centres undefined),u,u,28%,u,i,21µM*
